Measurements reported in PMC7862700, “An all-to-all approach to the identification of sequence-specific readers for epigenetic DNA modifications on cytosine”.

How the values were obtained:
Assay in all cases: DAPPL (digital affinity profiling via proximity ligation, sequencing); 10 mM Tris-HCl pH 7.5, 50 mM NaCl, 1 mM DTT, 4% glycerol, room temperature, 30 min; GST-TFs on glutathione beads, 16-mer random dsDNA library, 0.1% formaldehyde crosslink after washing; high values mean tight binding
FEV = target: T1, FEV (Homo sapiens, UniProt Q99581 1-238); conditions: protein: recombinant; tags: N-terminal GST; dsDNA, one strand shown
T1 sequence: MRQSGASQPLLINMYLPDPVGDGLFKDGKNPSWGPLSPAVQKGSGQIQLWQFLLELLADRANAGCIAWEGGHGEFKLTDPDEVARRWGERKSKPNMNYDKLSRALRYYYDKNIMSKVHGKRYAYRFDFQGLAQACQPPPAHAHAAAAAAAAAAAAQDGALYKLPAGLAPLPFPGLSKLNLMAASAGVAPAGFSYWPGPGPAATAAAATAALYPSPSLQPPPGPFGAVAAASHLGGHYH
Method in brief: (§1)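 Binding signal is each hexamer's read frequency for a factor divided by its frequency in the tag-only sample. The factors were GST-fused human transcription factors from yeast, captured on glutathione beads, DNA-barcoded and pooled with that sample. Pools were incubated with 200 nmole of a random double-stranded 16-mer DNA library in Tris/NaCl/DTT/glycerol buffer at room temperature for 30 min, then washed, crosslinked with 0.1% formaldehyde, proximity-ligated with BsaI/T4 ligase (1 h, 37 °C), PCR-amplified and sequenced on an Illumina NextSeq500.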

ETV5 = ETV5 (Homo sapiens, UniProt P41161 1-510); conditions: protein: recombinant; tags: N-terminal GST; dsDNA, one strand shown
Method in brief: as §1

HSF1 = HSF1 (Homo sapiens, UniProt Q00613 1-529); conditions: protein: recombinant; tags: N-terminal GST; chain copies: 3; dsDNA, one strand shown
Method in brief: as §1

SPIC = target: T2, SPIC (Homo sapiens, UniProt Q8N5J4 1-248); conditions: protein: recombinant; tags: N-terminal GST; dsDNA, one strand shown
T2 sequence: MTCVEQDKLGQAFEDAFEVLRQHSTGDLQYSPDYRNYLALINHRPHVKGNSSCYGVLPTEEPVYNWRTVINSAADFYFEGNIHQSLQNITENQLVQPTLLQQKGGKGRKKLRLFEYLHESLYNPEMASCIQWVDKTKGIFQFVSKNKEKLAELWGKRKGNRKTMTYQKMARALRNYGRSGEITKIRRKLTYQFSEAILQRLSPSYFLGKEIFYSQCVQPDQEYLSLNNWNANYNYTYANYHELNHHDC
Method in brief: as §1

ELF4 = ELF4 (Homo sapiens, UniProt Q99607 1-663); conditions: protein: recombinant; tags: N-terminal GST; dsDNA, one strand shown
Method in brief: as §1

ELK4 = target: T3, ELK4 (Homo sapiens, UniProt P28324-2 1-405); conditions: protein: recombinant; tags: N-terminal GST; dsDNA, one strand shown
T3 sequence: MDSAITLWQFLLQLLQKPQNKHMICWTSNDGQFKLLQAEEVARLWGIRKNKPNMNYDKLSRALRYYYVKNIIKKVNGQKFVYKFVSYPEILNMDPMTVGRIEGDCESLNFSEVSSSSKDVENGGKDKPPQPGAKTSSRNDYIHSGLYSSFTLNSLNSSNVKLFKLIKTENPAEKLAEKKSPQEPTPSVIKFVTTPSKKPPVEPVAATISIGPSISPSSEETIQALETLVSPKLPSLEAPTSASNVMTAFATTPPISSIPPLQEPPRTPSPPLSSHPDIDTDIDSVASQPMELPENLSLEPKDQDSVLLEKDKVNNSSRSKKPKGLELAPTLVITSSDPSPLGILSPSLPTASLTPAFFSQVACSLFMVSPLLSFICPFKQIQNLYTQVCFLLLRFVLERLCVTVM
Method in brief: as §1

ETV2 = target: T4, ETV2 (Homo sapiens, UniProt O00321 1-342); conditions: protein: recombinant; tags: N-terminal GST; dsDNA, one strand shown
T4 sequence: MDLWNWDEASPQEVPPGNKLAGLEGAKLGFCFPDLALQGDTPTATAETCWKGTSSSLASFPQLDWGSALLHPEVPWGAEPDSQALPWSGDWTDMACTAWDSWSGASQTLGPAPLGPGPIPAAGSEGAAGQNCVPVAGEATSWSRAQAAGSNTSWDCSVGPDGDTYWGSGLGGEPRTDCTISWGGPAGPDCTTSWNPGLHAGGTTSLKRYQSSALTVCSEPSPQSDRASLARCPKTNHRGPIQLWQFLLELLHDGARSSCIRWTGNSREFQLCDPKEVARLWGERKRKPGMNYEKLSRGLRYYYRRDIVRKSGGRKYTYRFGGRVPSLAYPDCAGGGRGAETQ
Method in brief: as §1

ELF3 = target: T5, ELF3 (Homo sapiens, UniProt P78545 1-371); conditions: protein: recombinant; tags: N-terminal GST; dsDNA, one strand shown
T5 sequence: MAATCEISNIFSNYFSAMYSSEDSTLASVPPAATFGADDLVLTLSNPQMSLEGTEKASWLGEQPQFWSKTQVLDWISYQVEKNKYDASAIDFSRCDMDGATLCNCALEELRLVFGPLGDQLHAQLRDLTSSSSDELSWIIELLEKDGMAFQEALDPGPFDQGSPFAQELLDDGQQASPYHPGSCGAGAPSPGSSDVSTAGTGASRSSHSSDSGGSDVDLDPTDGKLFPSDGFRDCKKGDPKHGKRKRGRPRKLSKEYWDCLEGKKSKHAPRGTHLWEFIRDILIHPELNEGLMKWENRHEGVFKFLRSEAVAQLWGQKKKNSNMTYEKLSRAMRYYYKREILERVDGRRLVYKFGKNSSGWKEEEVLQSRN
Method in brief: as §1

CRX = CRX (Homo sapiens, UniProt O43186 1-299); conditions: protein: recombinant; tags: N-terminal GST; dsDNA, one strand shown
Method in brief: as §1

ETV1 = ETV1 (Homo sapiens, UniProt P50549 1-477); conditions: protein: recombinant; tags: N-terminal GST; dsDNA, one strand shown
Method in brief: as §1

ERF = target: T6, ERF (Homo sapiens, UniProt P50548 1-548); conditions: protein: recombinant; tags: N-terminal GST; dsDNA, one strand shown
T6 sequence: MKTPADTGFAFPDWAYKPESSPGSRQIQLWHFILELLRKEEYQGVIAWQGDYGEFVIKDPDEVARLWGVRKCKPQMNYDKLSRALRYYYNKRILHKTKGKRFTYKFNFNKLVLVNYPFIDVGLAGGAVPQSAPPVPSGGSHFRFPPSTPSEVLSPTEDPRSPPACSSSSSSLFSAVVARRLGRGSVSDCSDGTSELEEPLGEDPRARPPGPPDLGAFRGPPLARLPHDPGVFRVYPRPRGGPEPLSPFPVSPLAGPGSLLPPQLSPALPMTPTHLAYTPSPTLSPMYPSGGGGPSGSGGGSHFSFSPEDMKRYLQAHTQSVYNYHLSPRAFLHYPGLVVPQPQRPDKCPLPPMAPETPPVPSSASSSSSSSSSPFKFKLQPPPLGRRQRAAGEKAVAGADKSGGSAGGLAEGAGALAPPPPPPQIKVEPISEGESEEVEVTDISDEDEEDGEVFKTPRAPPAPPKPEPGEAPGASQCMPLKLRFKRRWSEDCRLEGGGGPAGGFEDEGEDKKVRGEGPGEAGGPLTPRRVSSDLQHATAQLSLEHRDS
Method in brief: as §1

ETV3L = target: T7, ETV3L (Homo sapiens, UniProt Q6ZN32 1-361); conditions: protein: recombinant; tags: N-terminal GST; dsDNA, one strand shown
T7 sequence: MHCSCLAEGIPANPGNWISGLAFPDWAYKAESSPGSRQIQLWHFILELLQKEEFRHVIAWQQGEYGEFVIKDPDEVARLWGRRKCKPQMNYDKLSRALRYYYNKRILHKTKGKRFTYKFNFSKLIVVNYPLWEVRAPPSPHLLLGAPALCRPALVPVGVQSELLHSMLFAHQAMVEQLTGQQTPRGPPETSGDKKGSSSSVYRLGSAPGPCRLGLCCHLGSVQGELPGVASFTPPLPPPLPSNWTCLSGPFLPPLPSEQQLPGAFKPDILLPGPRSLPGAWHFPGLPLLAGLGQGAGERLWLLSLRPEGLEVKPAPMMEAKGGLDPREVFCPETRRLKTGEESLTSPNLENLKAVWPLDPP
Method in brief: as §1

ETS2 = target: T8, ETS2 (Homo sapiens, UniProt P15036 1-469); conditions: protein: recombinant; tags: N-terminal GST; dsDNA, one strand shown
T8 sequence: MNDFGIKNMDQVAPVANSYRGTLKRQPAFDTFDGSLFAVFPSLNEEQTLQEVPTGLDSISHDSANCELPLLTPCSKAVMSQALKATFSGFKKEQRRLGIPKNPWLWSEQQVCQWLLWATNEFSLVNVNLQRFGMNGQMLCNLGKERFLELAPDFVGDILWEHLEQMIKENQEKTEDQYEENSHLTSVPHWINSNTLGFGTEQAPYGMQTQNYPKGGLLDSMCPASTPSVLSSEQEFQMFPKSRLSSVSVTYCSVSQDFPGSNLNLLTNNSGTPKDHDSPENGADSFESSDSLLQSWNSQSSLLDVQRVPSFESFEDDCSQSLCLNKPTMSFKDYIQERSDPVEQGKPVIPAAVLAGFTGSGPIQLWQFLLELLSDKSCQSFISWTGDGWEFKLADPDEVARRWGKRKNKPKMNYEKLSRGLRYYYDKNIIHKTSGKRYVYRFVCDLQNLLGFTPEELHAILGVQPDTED
Method in brief: as §1

SPDEF = target: T9, SPDEF (Homo sapiens, UniProt O95238 1-335); conditions: protein: recombinant; tags: N-terminal GST; dsDNA, one strand shown
T9 sequence: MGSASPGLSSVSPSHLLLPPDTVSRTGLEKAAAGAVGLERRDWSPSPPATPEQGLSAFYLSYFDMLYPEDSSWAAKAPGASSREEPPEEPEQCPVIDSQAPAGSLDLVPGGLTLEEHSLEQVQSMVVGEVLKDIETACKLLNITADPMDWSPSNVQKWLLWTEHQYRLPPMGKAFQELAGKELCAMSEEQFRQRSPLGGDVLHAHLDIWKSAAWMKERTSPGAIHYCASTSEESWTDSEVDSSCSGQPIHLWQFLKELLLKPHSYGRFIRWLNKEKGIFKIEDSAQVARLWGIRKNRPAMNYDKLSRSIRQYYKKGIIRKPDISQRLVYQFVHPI
Method in brief: as §1

ETV7 = target: T10, ETV7 (Homo sapiens, UniProt Q9Y603 1-341); conditions: protein: recombinant; tags: N-terminal GST; dsDNA, one strand shown
T10 sequence: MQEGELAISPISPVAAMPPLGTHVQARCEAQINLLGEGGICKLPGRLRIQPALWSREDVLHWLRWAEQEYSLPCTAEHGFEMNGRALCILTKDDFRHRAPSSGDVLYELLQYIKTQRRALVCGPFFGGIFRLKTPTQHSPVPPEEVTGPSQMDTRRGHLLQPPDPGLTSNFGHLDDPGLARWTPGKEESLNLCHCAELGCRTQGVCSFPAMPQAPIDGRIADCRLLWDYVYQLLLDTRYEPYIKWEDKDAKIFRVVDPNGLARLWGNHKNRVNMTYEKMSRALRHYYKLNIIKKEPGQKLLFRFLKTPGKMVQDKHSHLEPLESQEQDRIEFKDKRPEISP
Method in brief: as §1

ELF5 = target: T11, ELF5 (Homo sapiens, UniProt Q9UKW6-2 1-255); conditions: protein: recombinant; tags: N-terminal GST; dsDNA, one strand shown
T11 sequence: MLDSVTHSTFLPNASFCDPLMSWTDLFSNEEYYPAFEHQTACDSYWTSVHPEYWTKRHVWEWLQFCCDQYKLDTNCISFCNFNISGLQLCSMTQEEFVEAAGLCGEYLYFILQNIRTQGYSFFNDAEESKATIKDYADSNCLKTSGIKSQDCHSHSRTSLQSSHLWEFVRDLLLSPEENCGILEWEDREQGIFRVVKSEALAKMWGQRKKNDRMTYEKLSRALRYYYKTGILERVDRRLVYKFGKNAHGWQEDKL
Method in brief: as §1

ETV3 = target: T12, ETV3 (Homo sapiens, UniProt P41162-2 1-143); conditions: protein: recombinant; tags: N-terminal GST; dsDNA, one strand shown
T12 sequence: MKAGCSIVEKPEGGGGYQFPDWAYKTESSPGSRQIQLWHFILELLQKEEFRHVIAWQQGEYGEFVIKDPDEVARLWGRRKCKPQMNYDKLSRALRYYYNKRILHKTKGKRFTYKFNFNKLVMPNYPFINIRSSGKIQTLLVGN
Method in brief: as §1

ETV6 = ETV6 (Homo sapiens, UniProt P41212 1-452); conditions: protein: recombinant; tags: N-terminal GST; dsDNA, one strand shown
Method in brief: as §1

Sequence of ELF4 (Q99607 whole entry): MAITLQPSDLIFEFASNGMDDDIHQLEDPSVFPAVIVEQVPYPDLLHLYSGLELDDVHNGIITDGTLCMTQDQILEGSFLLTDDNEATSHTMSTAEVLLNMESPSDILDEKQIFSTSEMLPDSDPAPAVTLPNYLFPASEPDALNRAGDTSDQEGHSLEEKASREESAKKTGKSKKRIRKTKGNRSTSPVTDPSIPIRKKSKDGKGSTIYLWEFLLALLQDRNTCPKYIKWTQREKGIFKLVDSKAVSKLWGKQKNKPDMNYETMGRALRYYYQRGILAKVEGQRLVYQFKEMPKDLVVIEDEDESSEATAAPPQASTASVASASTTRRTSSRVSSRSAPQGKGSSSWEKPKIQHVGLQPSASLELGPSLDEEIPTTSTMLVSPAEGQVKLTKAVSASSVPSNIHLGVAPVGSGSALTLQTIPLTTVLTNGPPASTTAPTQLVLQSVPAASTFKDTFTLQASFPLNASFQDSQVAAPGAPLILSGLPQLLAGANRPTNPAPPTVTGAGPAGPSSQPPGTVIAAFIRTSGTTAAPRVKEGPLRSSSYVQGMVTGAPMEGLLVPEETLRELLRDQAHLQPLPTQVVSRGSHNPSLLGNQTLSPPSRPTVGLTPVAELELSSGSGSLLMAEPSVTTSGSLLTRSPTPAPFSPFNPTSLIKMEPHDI
Sequence of ETV6 (P41212 whole entry): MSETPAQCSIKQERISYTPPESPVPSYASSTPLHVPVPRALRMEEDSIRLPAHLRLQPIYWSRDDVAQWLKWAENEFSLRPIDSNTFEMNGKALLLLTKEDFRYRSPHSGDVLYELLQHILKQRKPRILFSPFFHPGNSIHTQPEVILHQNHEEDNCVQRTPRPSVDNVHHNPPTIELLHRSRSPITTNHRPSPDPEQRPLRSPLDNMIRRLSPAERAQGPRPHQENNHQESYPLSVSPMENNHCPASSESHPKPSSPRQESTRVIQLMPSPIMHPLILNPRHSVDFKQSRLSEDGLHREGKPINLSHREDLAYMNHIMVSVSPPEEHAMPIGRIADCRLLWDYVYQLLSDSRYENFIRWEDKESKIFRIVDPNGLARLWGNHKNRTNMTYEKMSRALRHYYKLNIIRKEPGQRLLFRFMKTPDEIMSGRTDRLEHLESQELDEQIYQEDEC
Sequence of ETV1 (P50549 whole entry): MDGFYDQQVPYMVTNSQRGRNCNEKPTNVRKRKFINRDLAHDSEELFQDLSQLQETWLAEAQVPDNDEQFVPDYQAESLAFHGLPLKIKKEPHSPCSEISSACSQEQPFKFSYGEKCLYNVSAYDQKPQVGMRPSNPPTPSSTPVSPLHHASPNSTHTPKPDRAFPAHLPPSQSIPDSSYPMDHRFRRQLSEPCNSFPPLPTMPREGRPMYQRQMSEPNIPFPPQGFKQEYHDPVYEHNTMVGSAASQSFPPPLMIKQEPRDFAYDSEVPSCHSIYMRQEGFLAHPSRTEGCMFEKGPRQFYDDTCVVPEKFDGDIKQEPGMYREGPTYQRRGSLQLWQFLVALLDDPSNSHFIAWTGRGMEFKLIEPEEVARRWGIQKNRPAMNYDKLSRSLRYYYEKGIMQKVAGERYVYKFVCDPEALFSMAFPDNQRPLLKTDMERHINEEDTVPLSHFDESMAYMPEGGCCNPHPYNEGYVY
Sequence of CRX (O43186 whole entry): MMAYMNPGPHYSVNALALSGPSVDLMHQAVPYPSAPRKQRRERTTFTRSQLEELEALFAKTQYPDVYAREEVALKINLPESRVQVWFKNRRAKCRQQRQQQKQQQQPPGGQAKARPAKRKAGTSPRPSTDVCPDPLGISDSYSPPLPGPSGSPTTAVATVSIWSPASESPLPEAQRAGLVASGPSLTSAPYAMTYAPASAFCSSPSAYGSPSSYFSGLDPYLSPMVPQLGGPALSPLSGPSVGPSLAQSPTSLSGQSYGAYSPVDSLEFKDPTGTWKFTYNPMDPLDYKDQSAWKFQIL
Sequence of HSF1 (Q00613 whole entry): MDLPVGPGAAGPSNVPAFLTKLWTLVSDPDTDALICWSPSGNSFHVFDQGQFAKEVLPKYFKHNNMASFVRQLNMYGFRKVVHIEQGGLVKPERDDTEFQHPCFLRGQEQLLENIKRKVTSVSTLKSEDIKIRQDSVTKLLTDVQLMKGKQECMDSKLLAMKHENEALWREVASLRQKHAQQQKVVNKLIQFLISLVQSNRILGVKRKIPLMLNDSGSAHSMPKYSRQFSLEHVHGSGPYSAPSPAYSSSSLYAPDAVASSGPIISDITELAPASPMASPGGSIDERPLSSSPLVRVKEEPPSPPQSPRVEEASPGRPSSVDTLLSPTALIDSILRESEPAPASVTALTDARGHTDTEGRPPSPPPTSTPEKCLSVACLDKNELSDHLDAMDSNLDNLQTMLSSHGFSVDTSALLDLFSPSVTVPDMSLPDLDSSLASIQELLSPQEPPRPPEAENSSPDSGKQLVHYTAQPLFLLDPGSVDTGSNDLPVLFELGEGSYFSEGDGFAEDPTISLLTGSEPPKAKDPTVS
Sequence of ETV5 (P41161 whole entry): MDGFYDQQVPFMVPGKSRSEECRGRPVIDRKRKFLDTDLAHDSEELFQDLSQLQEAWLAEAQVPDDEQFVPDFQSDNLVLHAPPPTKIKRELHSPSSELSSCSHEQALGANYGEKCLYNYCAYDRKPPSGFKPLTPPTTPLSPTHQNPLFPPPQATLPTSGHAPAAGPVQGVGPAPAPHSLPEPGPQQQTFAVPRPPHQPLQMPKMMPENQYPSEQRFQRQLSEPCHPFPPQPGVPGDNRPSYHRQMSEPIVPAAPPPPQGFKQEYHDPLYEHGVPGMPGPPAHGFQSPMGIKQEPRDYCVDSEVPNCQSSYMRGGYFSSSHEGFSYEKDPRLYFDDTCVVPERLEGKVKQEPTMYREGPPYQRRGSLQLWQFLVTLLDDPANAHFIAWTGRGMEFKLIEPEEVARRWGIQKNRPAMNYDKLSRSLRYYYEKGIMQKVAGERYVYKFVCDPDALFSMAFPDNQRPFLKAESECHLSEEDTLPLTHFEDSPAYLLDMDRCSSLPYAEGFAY

Sequence: CACTAT
- binding signal (FEV): 1.21 fold enrichment (6-mer frequency, TF over GST control)
- binding signal (ETV5): 1.2 fold enrichment (6-mer frequency, TF over GST control)
- binding signal (HSF1): 1.05 fold enrichment (6-mer frequency, TF over GST control)
- binding signal (SPIC): 1.2 fold enrichment (6-mer frequency, TF over GST control)
- binding signal (ELF4): 1.26 fold enrichment (6-mer frequency, TF over GST control)
- binding signal (ELK4): 1.25 fold enrichment (6-mer frequency, TF over GST control)
- binding signal (ETV2): 1.09 fold enrichment (6-mer frequency, TF over GST control)
- binding signal (ELF3): 1.32 fold enrichment (6-mer frequency, TF over GST control)
- binding signal (CRX): 1.05 fold enrichment (6-mer frequency, TF over GST control)
- binding signal (ETV1): 1.14 fold enrichment (6-mer frequency, TF over GST control)
- binding signal (ERF): 1.2 fold enrichment (6-mer frequency, TF over GST control)
- binding signal (ETV3L): 1.18 fold enrichment (6-mer frequency, TF over GST control)
- binding signal (ETS2): 1.25 fold enrichment (6-mer frequency, TF over GST control)
- binding signal (SPDEF): 1.18 fold enrichment (6-mer frequency, TF over GST control)
- binding signal (ETV7): 1.29 fold enrichment (6-mer frequency, TF over GST control)
- binding signal (ELF5): 1.15 fold enrichment (6-mer frequency, TF over GST control)
- binding signal (ETV3): 1.2 fold enrichment (6-mer frequency, TF over GST control)
- binding signal (ETV6): 1.14 fold enrichment (6-mer frequency, TF over GST control)
